Active and inactive are the calls of the source. Rule for the calls: active = hit-call score of the fitted dose curve at least 0.9, where 1 is the maximum; inactive = score below 0.9.

Sequence of Broad substrate specificity ATP-binding cassette transporter ABCG2 (Homo sapiens) (Q9UNQ0 whole entry, looked up): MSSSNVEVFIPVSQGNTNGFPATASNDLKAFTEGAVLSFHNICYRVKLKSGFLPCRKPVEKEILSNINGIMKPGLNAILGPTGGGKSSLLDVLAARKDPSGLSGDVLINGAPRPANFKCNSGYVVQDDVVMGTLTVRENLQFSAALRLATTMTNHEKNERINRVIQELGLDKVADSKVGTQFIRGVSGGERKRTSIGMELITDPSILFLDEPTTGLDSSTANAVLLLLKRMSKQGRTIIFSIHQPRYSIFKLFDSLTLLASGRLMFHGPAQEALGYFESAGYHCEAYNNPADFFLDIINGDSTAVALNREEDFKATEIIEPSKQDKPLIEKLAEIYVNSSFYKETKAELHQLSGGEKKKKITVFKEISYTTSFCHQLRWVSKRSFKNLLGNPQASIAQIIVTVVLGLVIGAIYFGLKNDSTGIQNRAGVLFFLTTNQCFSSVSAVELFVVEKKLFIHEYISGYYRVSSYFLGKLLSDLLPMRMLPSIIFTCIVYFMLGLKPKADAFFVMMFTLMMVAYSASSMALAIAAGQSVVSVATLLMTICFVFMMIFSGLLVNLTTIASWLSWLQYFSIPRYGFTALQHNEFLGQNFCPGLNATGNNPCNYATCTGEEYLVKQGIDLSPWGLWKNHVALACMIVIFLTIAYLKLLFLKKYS

Read-out in the experiment: Broad substrate specificity ATP-binding cassette transporter ABCG2 (Homo sapiens) (UniProt Q9UNQ0)
As to the kind of experiment: LTEA_HepaRG_ABCG2: Life Technologies and Expression Analysis (LTEA) Assay for ABC Transporter (ABCG2) using HepaRG (AID 2283465). The conditions noted are these: mRNA level, 48 h; actives raise or lower the signal. The method, then:
LTEA_HepaRG is a cell based, multiplexed-readout assay that uses HepaRG, a human liver cell line, with measurements taken at 48 hours after chemical dosing on a 96-well plate.LTEA_HepaRG_ABCG2 is one of 102 assay component(s) measured in the LTEA HepaRG cell culture assay. It is a marker of Steatosis/NR mediated transport.Data from the assay component LTEA_HepaRG_ABCG2 was analyzed into 1 endpoint. This assay endpoint, LTEA_HepaRG_ABCG2, was analyzed with bidirectional fitting relative to DMSO as the negative control and baseline of activity. Using a type of inducible reporter, measures of mRNA induction for gain or loss-of-signal activity can be used to understand regulation of transcription factor activity. To generalize the intended target to other relatable targets, this assay endpoint is annotated to the transporter intended target family, where the subfamily is ABC transporter.
A total of 1060 chemcials from the ToxCast library were tested in eight-point concentration-response experiments. Cell culture and cytotoxicity assays were conducted at Thermo Fisher Scientific's Custom Services facility (Madison, WI). A single lot of human HepaRG cells (Thermo Fisher Scientific, Frederick, MD) was used for the cell culture experiments. 96-well format collagen type I coated plates of human HepaRG cells were prepared using established methods. Briefly, cryopreserved HepaRG cells were thawed, plated at a density of approximately 100,000 cells/well in HepaRG Thaw, Plate, and General Purpose media (HPRG770, Thermo Fisher Scientific), and incubated for 48 hours. 0.5% DMSO was selected as vehicle control to balance the requisite need of DMSO in HepaRG cultures to maintain differentiation (for example, baseline metabolism, proportions of hepatocytes vs. cholangiocytes), while enabling further hepatic receptor pathway activation (for example, PXR and CAR) in response to chemical exposure. 48 hours after plating, the culture medium was replaced with HepaRG Serum-Free Incudtion Media. Cells were exposed to each test chemical in duplicate and maintained in CO2 incubators for another 48 hours. Chemical plates were thawed to room temperature and 200x concentrations of treatment groups were prepared. 8-point conentration-reponse curves were made with the highest exposure at 100 uM, followed by half-log dilutions, all in 0.5% DMSO. Each test plate contained variouse controls, induction positive controls (1mM phenobarbital), cytotoxicity positive controls ([…] aflatoxin B1), vehicle controls (0.5% DMSO), and total lysis controls (0.5% DMSO). Cell morphology images were taken using an Essen IncuCyte FLR automated microscope, with six 96-well plates imaged in about 24 minutes. Images were captured and exported and JPEG files. Spent culture media was transfered to black-well plates for the LDH assay, and remaining media was sorted at -80 C for later use. Cells were treated with RLT buffer and frozen until shipped for gene expression analysis. Total RNA was isolated from the cell suspension in 75 uL of Buffer RLT (Qiagen, Germantown, MD 20874) by Quintiles/Expression Analysis (Durham, NC) using a custom isolation procedure. Total RNA from each plate well was transferred to a preamplification plate. Fluidigm's 96.96 Dynamic ArrayTM (Fluidigm, Amsterdam, the Netherlands) technology was used for gene expression analyses by quantitative reverse transcription polymerase chain reaction (qRT-PCR, performed by Quintiles/Expression Analysis, Durham, NC)89. Standard TaqManTM Assays (Applied Biosystems/ThermoFisher Scientific, Foster City, CA) were used to assess the expression of 93 genes selected based on their selectivity and sensitivity to important hepatic receptors known to be modulated by environmental chemicals; importance in human hepatocyte functionality; and hepatotoxicity. […]
One may read the AC50 as the concentration giving half of the maximal activity seen. On to `CC(C)c1cccc(C(C)C)c1NC(=O)NS(=O)(=O)c1cc(C(C)(C)O)co1`, for which the AC50 is 12.6 µM (active).
Consider `Cc1ccc(-c2cc(C(F)(F)F)nn2-c2ccc(S(N)(=O)=O)cc2)cc1`, for which the molecule was called inactive.
`CCCCCCCCCCCCCCCCO`: the molecule was called inactive.
In the case of `OCC(O)CO`, the molecule was classed as inactive.
In the case of `CS(=O)(=O)c1ccc([C@@H](C[C@H]2CCC(=O)C2)C(=O)Nc2cnccn2)cc1Cl`, the AC50 is 1.29 µM (active).
In the case of `Cc1cc(SC2=C(O)C[C@@](CCc3ccc(N)cc3)(C(C)C)OC2=O)c(C(C)(C)C)cc1CO`, the outcome was inactive.
As to `CCCCc1nc2cccnc2n1Cc1ccc(-c2ccccc2-c2nnn[nH]2)cc1`, the AC50 is 27.1 µM (active).
For the molecule `CN(C)C(=O)NC1(c2ccccc2)CCN(CCC[C@]2(c3ccc(Cl)c(Cl)c3)CCCN(C(=O)c3ccccc3)C2)CC1`, the outcome was inactive.
`O=C(NS(=O)(=O)/C=C/c1cccs1)c1ccc(F)cc1Br`: the concentration at half-maximal activity (AC50) is 9.27 µM (active).
Turning to `O=NO`, the molecule was classed as inactive.
In the case of `CO[C@@H]1COCC[C@@H]1N[C@@H]1CC[C@@](C(=O)N2CCc3ncc(C(F)(F)F)cc3C2)(C(C)C)C1`, the call was inactive.
On to `O=C(O)c1[nH]n(-c2ccc(S(=O)(=O)O)cc2)c(=O)c1N=Nc1ccc(S(=O)(=O)O)cc1`, for which the outcome was inactive.
For `c1ccc2occc2c1`, the molecule was classed as inactive.
`C=CCc1ccc(OC)c(OC)c1`: the molecule was called inactive.
In the case of `CSc1ccc(Oc2ccc(S(N)(=O)=O)cc2CN(C)C)cc1C`, the outcome was inactive.
With `Cc1cn([C@H]2C=C[C@@H](CO)O2)c(=O)[nH]c1=O`, the result was inactive.
`CCCCC(CC)CO` (stereo not given): the result was inactive.
Still for that read-out and setting: the same measure for `O=Cc1ccccc1C=O`: “inactive”; for `CCCC(=O)O`: “inactive”; for `CCCCCCCCCC[N+](C)(C)[O-]`: “inactive”.
In the case of `S=c1[nH]c2ccccc2s1`, the call was inactive.
Same read-out and setting: the same measure for `CCCCC(CC)COP(=O)(OCC(CC)CCCC)OCC(CC)CCCC` (stereo not given): “inactive”; for `CCCC[C@H]1CN(CC2CCOCC2)C(=O)OC12CCN(C1(C)CCN(C(=O)c3c(C)ncnc3C)CC1)CC2`: “inactive”.
Take `CC(C)c1cccc(C(C)C)c1`: the result was inactive.
On the same count and under the same terms, in the case of `Cc1cc(Cc2ccc(N)c(C)c2)ccc1N` it was “inactive”.
Regarding `O=C1CCCCC1`, the result was inactive.
In the case of `CC(C)(O)c1ccc(CNC(=O)c2cccnc2Oc2ccc(F)cc2)cc1`, the call was inactive.
On the same count and under the same terms, in the case of `COC(=O)[C@H]1[C@H]2C[C@@H]3c4[nH]c5cc(OC)ccc5c4CCN3C[C@H]2C[C@@H](OC(=O)c2cc(OC)c(OC)c(OC)c2)[C@@H]1OC` it was “inactive”; in that of `CCCCCCC(CCCCCCCCCCC(=O)OCC(COC(C)=O)OC(C)=O)OC(C)=O` (stereo not given), “inactive”.
Regarding `O=C(O)CN(CC(=O)O)CC(=O)O`, the molecule was classed as inactive.
Same read-out and setting: in the case of `C#CC(O)C(CC)CCCC` (stereo not given) it was “inactive”.
As for `O=C1c2c(O)cccc2Cc2cccc(O)c21`, the molecule was classed as inactive.
Consider `COc1ccc(C(=O)Nc2nc3ccccc3c(NCc3ccccc3)c2C#N)cc1`, for which the concentration at half-maximal activity (AC50) is 17.4 µM (active).
Consider `CN(C)CCCN(C)CCCN(C)C`, for which the molecule was classed as inactive.
With `CCN(CC)CCOc1ccc(C(=C(Cl)c2ccccc2)c2ccccc2)cc1`, the call was inactive.
As for `CC1(C)C(=O)NC(=O)N1CO`, the molecule was classed as inactive.
Regarding `O=C1NC(=O)C(c2ccccc2)(c2ccccc2)N1`, the molecule was classed as inactive.
Consider `CCCCCCC(C=O)=Cc1ccccc1`, for which the call was inactive.
For `CC(=O)O`, the molecule was classed as inactive.
With `Oc1ccc(O)cc1`, the molecule was classed as inactive.

The values are drawn from PubChem BioAssay (EPA / NIEHS).
